Compound activity as filed in PubChem BioAssay.
The list is not random: actives were taken first. Their share in the collection is about 6.8%.
Pf Dd2 inh – P. falciparum Dd2 growth inhibition. SYBR Green, 72 h; hits give low values. activity change, % at 10 µM. hit rate 2.3% among 94,000. AID 1159554; in the data active = activity change below about -80%; inconclusive = no clear call, values can overlap the other calls
C diff HTS – inhibitors of Clostridium difficile growth. growth activity, negative = inhibition, % at 16 µg/mL (by protocol). hit rate 0.25% among 86,000. AID 1259249. Clostridium difficile clinical isolate growth, OD600, 24 h; hits give low values;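 active = mean growth activity at or below -80% and every replicate also at or below -80%; inconclusive = mean at or below -80% but some replicate above -80%; inactive = mean growth activity above -80%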
T cruzi growth-1 – T. cruzi proliferation inhibition; inhibition, % at 8.34 µM; T. cruzi beta-gal in NIH3T3, GalScreen luminescence, 90 h; hit rate 5.9% among 77,000; AID 624255;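 active = mean inhibition above about 93%, with at least 55% of replicates each passing it, limit read from the data, passing the limit was not always enough; inconclusive = only one of those two conditions holds; inactive = neither condition holds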
T cruzi growth-2 – Trypanosoma cruzi proliferation inhibition. shares compounds with T cruzi growth-1. T. cruzi beta-gal in NIH3T3, GalScreen luminescence, 90 h. inhibition, % at 8.35 µM. hit rate 72% among 5,600;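 active = mean replicate inhibition above about 95% and at least 55% of replicates individually reaching it, limit read from the data; inconclusive = only one of the two criteria is met; inactive = neither criterion is met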
T cruzi growth-3 – Trypanosoma cruzi proliferation inhibition; shares compounds with T cruzi growth-1; T. cruzi beta-gal in NIH3T3, GalScreen luminescence, 90 h; inhibition, % at 2.09 µM; hit rate 21% among 5,600; AID 651740;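 active = mean inhibition above about 95%, with at least 55% of replicates also reaching it, limit read from the data; inconclusive = meets just one of the two conditions; inactive = meets neither condition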
NIH3T3 tox – cytotoxicity in mouse NIH/3T3 fibroblasts | shares compounds with T cruzi growth-1 | NIH/3T3 viability, CellTiter-Glo ATP luminescence, 90 h | cytotoxicity (signal decrease), % at 8.35 µM | hit rate 14% among 5,600;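 active = mean signal decrease across replicates above about 35% based on untreated-well scatter, with enough replicates individually passing, limit read from the data; inconclusive = no rule stated though some were filed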
NIH3T3 tox 2 – kills mouse NIH/3T3 fibroblasts | shares compounds with T cruzi growth-1 | NIH/3T3 viability, CellTiter-Glo ATP luminescence, 90 h | inhibition, % at 24.9 µM | hit rate 56% among 5,600 | AID 651744;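 active = mean loss of cell viability signal at or above a set limit, and enough replicates individually reaching it; inconclusive = meets only the mean limit or only the replicate share; inactive = meets neither condition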
Large screens that a line does not name were inactive (follow-up assays come after a bar, where shown).

C[C@H](CO)N1C[C@H](C)[C@@H](CN(C)C(=O)CC2CC2)Oc2cc(C#CCN(C)C)ccc2S1(=O)=O	T cruzi growth-1 96 | T cruzi growth-2 98 | T cruzi growth-3 inactive | NIH3T3 tox inactive | NIH3T3 tox 2 inactive
C[C@H]1CCCCO[C@H](CN(C)C(=O)Nc2ccccc2)[C@@H](C)CN([C@@H](C)CO)C(=O)c2cc(NC(=O)Cc3ccccc3)ccc2O1	none (no result: C diff HTS)
N#C[C@H]1[C@H](c2ccc(-c3ccccc3F)cc2)[C@H](CO)N1C(=O)C1CC1	none
C[C@@H]1CN([C@H](C)CO)C(=O)c2cc(NS(=O)(=O)c3ccccc3)ccc2O[C@@H]1CN(C)Cc1ccc(-c2ccccc2)cc1	none
C[C@@H]1CN([C@@H](C)CO)C(=O)c2cc(C#CC3CCCCC3)cnc2O[C@@H]1CN(C)S(=O)(=O)c1cccc(F)c1	none (no result: T cruzi growth-1)
Cc1ccc(S(=O)(=O)Nc2ccc3c(c2)C(=O)N([C@@H](C)CO)C[C@H](C)[C@H](CN(C)S(=O)(=O)c2ccc(F)cc2)OCCCC[C@@H](C)O3)cc1	T cruzi growth-1 inconclusive | T cruzi growth-2 105 | T cruzi growth-3 inactive | NIH3T3 tox inactive | NIH3T3 tox 2 32
Cc1ccc(S(=O)(=O)N2C[C@H](O)COC[C@@H]3O[C@H](CC(=O)NCc4ccc(Cl)c(Cl)c4)CC[C@H]32)cc1	none (no result: C diff HTS)
Cc1cc(C(=O)Nc2cccc3c2O[C@@H](CN(C)Cc2ccc(C(F)(F)F)cc2)[C@H](C)CN([C@@H](C)CO)C3=O)n(C)n1	none
C[C@@H]1CCCCO[C@H](CN(C)S(=O)(=O)c2ccccc2)[C@@H](C)CN([C@H](C)CO)C(=O)c2cc(NS(=O)(=O)c3ccc(F)cc3)ccc2O1	none
COc1ccc(S(=O)(=O)N(C)C[C@H]2OCCCC[C@@H](C)Oc3ccc(NC(=O)Nc4ccc(F)cc4)cc3C(=O)N([C@H](C)CO)C[C@H]2C)cc1	T cruzi growth-1 inconclusive
CN1c2ccc(-c3ccccc3)cc2[C@@H]2[C@@H](CCN2C(=O)CN2CCOCC2)[C@@H]1CO	none
C[C@@H]1CN([C@@H](C)CO)C(=O)c2cc(C#C[C@@H](C)O)cnc2O[C@@H]1CN(C)C(=O)Cc1ccncc1	none (no result: T cruzi growth-1)
C[C@H]1CN([C@@H](C)CO)S(=O)(=O)c2ccc(C#Cc3ccccc3)cc2O[C@@H]1CN(C)C(=O)Nc1ccc2c(c1)OCO2	T cruzi growth-1 131 | T cruzi growth-2 106 | T cruzi growth-3 inactive | NIH3T3 tox inactive | NIH3T3 tox 2 inactive
O=C(Nc1ccc(Cl)cc1)N[C@H]1CC[C@@H](CCNC(=O)c2ccccc2F)O[C@@H]1CO	T cruzi growth-1 142 | T cruzi growth-2 inactive | T cruzi growth-3 inactive | NIH3T3 tox inactive | NIH3T3 tox 2 inactive
O=C(C[C@@H]1CC[C@@H]2[C@H](COC[C@@H](O)CN2Cc2cccc(C(F)(F)F)c2)O1)NCc1ccccc1	none (no result: C diff HTS)
O=C(C[C@@H]1CC[C@@H](NC(=O)Nc2ccc(C(F)(F)F)cc2)[C@H](CO)O1)NCc1cc(F)cc(F)c1	none (no result: C diff HTS)
Cc1ccc(S(=O)(=O)Nc2ccc3c(c2)C(=O)N([C@@H](C)CO)C[C@@H](C)[C@@H](CN(C)Cc2ccc4c(c2)OCO4)OCCCC[C@@H](C)O3)cc1	none
C[C@@H]1CCCCO[C@H](CN(C)S(=O)(=O)c2cccs2)[C@@H](C)CN([C@H](C)CO)C(=O)c2cc(NC(=O)NC3CCCCC3)ccc2O1	none
COCC(=O)N1C[C@H](C)[C@@H](OC)CN(C)C(=O)c2ccc(NC(=O)c3ccc(F)cc3)cc2OC[C@H]1C	none (no result: C diff HTS)
C[C@@H]1CN([C@@H](C)CO)C(=O)c2cccc(NC(=O)c3ccncc3)c2O[C@H]1CN(C)Cc1ccncc1	none
Cc1noc(C)c1NC(=O)N(C)C[C@@H]1Oc2ccc(N(C)C)cc2CC(=O)N([C@H](C)CO)C[C@H]1C	none
C[C@H]1CCCCO[C@H](CN(C)C(=O)C2CCCCC2)[C@@H](C)CN([C@@H](C)CO)C(=O)c2cc(NS(=O)(=O)c3cn(C)cn3)ccc2O1	none
O=S(=O)(c1ccc(F)cc1)N1C[C@@H]2[C@H](c3ccccc31)[C@H](CO)N2Cc1ccccc1Cl	none
Cc1noc(C)c1NC(=O)Nc1ccc2c(c1)C(=O)N([C@@H](C)CO)C[C@H](C)[C@@H](CN(C)C(=O)Nc1c(C)noc1C)OCCCC[C@H](C)O2	none
CO[C@@H]1CN(C)C(=O)c2ccc(NC(=O)c3nc4ccccc4s3)cc2OC[C@H](C)N(Cc2cncnc2)C[C@H]1C	none (no result: C diff HTS, T cruzi growth-1)
C[C@H]1CN([C@@H](C)CO)S(=O)(=O)c2ccc(-c3cccnc3)cc2O[C@@H]1CN(C)C(=O)c1cccc(F)c1	none
C[C@H](CO)N1C[C@H](C)[C@@H](CN(C)S(=O)(=O)c2ccc(F)cc2)OCCCC[C@H](C)Oc2ccc(NC(=O)Nc3ccc(F)cc3)cc2C1=O	T cruzi growth-1 100 | T cruzi growth-2 108 | T cruzi growth-3 inactive | NIH3T3 tox inactive | NIH3T3 tox 2 inactive
CCS(=O)(=O)N1CCCCN2[C@H](C1)[C@H](c1ccc(C#Cc3ccccn3)cc1)[C@@H]2CO	T cruzi growth-1 96 | T cruzi growth-2 inactive | T cruzi growth-3 inactive | NIH3T3 tox inactive | NIH3T3 tox 2 inactive
Cc1ccc(S(=O)(=O)Nc2ccc3c(c2)C(=O)N([C@H](C)CO)C[C@H](C)[C@H](CN(C)Cc2ccc4c(c2)OCO4)OCCCC[C@H](C)O3)cc1	none
CN1C(=O)c2cc(NC(=O)Cc3cccs3)ccc2OC[C@H]2O[C@@H](CC(=O)N[C@H]3CCN(Cc4ccccc4)C3)CC[C@@H]21	none (no result: Pf Dd2 inh)
O=C(C[C@@H]1CC[C@@H]2[C@H](COC[C@@H](O)CN2C(=O)Nc2ccc(Cl)c(Cl)c2)O1)NCc1ccccc1	none (no result: C diff HTS)
CCCNC(=O)N1CC2(CCN(Cc3ccncc3)CC2)c2c(n(C)c3cc(OC)ccc23)[C@@H]1CO	none (no result: C diff HTS, T cruzi growth-1)
C[C@@H](NC(=O)C[C@H]1C=C[C@H](NC(=O)CN2CCOCC2)[C@H](CO)O1)c1ccccc1	none (no result: C diff HTS)
CC(C)CC#Cc1ccc2c(c1)O[C@H](CN(C)Cc1ccccc1F)[C@H](C)CN([C@H](C)CO)S2(=O)=O	T cruzi growth-1 inconclusive (no result: C diff HTS) | T cruzi growth-2 98 | T cruzi growth-3 113 | NIH3T3 tox inactive | NIH3T3 tox 2 105
C[C@@H]1CCCCO[C@H](CN(C)S(=O)(=O)c2ccc(Cl)cc2)[C@@H](C)CN([C@@H](C)CO)C(=O)c2cc(NC(=O)Nc3ccc(F)cc3)ccc2O1	none
CN(C)CCCNC(=O)C[C@H]1CC[C@@H](NC(=O)c2ccccc2F)[C@H](CO)O1	none (no result: C diff HTS)
Cc1ccc(-c2ccc3c(c2)O[C@@H](CN(C)Cc2cncnc2)[C@H](C)CN([C@H](C)CO)S3(=O)=O)cc1	none (no result: T cruzi growth-1)
CC(C)CC#Cc1ccc2c(c1)O[C@H](CN(C)Cc1ccccc1F)[C@H](C)CN([C@@H](C)CO)S2(=O)=O	T cruzi growth-1 inconclusive (no result: C diff HTS) | T cruzi growth-2 107 | T cruzi growth-3 inactive | NIH3T3 tox inactive | NIH3T3 tox 2 105
CC(C)NC[C@H]1[C@H](c2ccc(C3=CCCCC3)cc2)[C@@H](CO)N1C(=O)NC(C)C	T cruzi growth-1 98.3 | T cruzi growth-2 104.4 | T cruzi growth-3 inactive | NIH3T3 tox inactive | NIH3T3 tox 2 104.3
CN1CCN(C(=O)[C@@H]2[C@@H](CO)[C@@H]3Cn4c(cccc4=O)[C@H]2N3Cc2ccncc2)CC1	T cruzi growth-1 168.7 (no result: Pf Dd2 inh) | T cruzi growth-2 inactive | T cruzi growth-3 inactive | NIH3T3 tox inactive | NIH3T3 tox 2 inactive
C[C@@H]1CCCCO[C@H](CN(C)S(=O)(=O)c2ccccc2)[C@H](C)CN([C@H](C)CO)C(=O)c2cc(NS(=O)(=O)c3ccccc3)ccc2O1	T cruzi growth-1 107 (no result: C diff HTS) | T cruzi growth-2 115 | T cruzi growth-3 inactive | NIH3T3 tox inactive | NIH3T3 tox 2 inactive
